Source: PubChem BioAssay AID1159580 (chemical genetic matrix, 2015)
“And” between values parts separate entries of the source, which are not always exact repeats. Equal values may be shown once. Hit rate of the full screen: of about 5,500 compounds, about 2,000 (36%) were called active. Another 18% or so got no clear call; they are omitted. No stated cut-off is given here; in the data, active means normalized growth mostly below about 0.91 (no sharp cut-off); inconclusive means no clear call, values can overlap the other calls; inactive means mostly above about 0.92. The list shows a part of the results.

Test: chemical genetic growth profiling, strain panel (AID 1159580);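 further: tested at 20 µM; growth read once vehicle control cultures reached saturation at 30 °C; 1 = growth at the plate median or of vehicle wells; lower values mean less growth of the strain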
Details: S. cerevisiae deletion strains, growth OD

Measured: normalized growth

CC(C)(Oc1ccc(CCNC(=O)c2ccc(Cl)cc2)cc1)C(=O)O
inactive: locus YAL013W, strain DEP1, active compounds read low 1.02 | locus YAL021C, strain ccr4, active compounds read low 0.982 | locus YAL026C, strain drs2, active compounds read low 0.985 | locus YAL030W, strain snc1, active compounds read low 0.996 | locus YBL061C, strain skt5, active compounds read low 0.999 | locus YBR009C, strain hhf1, active compounds read low 0.975 | locus YBR021W, strain FUR4, active compounds read low 1.02 | locus YBR023C, strain chs3, active compounds read low 0.986 | locus YBR171W, strain sec66, active compounds read low 0.978 | locus YBR229C, strain ROT2, active compounds read low 1.01 | locus YBR231C, strain swc5, active compounds read low 1.01 | locus YBR279W, strain paf1, active compounds read low 0.972 | locus YCL011C, strain gbp2, active compounds read low 0.982 | locus YCL016C, strain dcc1, active compounds read low 0.971 | locus YCL029C, strain bik1, active compounds read low 1.02 | locus YCL069W, strain vba3, active compounds read low 0.988 | locus YCR088W, strain abp1, active compounds read low 0.985 | locus YDL005C, strain med2, active compounds read low 0.984 | locus YDL035C, strain GPR1, active compounds read low 1.04 | locus YDL040C, strain nat1, active compounds read low 0.995 | locus YDL074C, strain BRE1, active compounds read low 1.01 | locus YDL101C, strain DUN1, active compounds read low 1.01 | locus YDL134C, strain PPH21, active compounds read low 1.05 | locus YDL185W, strain tfp1, active compounds read low 1.02 | locus YDL192W, strain arf1, active compounds read low 1.01 | locus YDR001C, strain nth1, active compounds read low 0.987 | locus YDR069C, strain doa4, active compounds read low 0.968 | locus YDR101C, strain arx1, active compounds read low 0.995 | locus YDR137W, strain rgp1, active compounds read low 0.988 | locus YDR150W, strain NUM1, active compounds read low 1.01 | locus YDR159W, strain sac3, active compounds read low 0.939 | locus YDR162C, strain NBP2, active compounds read low 1.03 | locus YDR195W, strain ref2 0.993 | locus YDR297W, strain sur2, active compounds read low 0.998 | locus YDR318W, strain mcm21, active compounds read low 1.02 | locus YDR334W, strain swr1, active compounds read low 0.995 | locus YDR335W, strain msn5, active compounds read low 0.977 | locus YDR388W, active compounds read low 1.01 | locus YDR392W, strain spt3, active compounds read low 0.882 | locus YDR502C, strain sam2, active compounds read low 1.02 | locus YEL003W, strain gim4, active compounds read low 1.01 | locus YEL037C, strain rad23, active compounds read low 0.99 | locus YEL061C, strain CIN8 (second series), active compounds read low 0.997 | locus YEL061C, strain CIN8, active compounds read low 1.01 | locus YER015W, strain faa2, active compounds read low 0.995 | locus YER016W, strain bim1, active compounds read low 0.971 | locus YER110C, active compounds read low 1 | locus YER111C, strain swi4, active compounds read low 0.984 | locus YER155C, strain BEM2 (second series), active compounds read low 0.975 | locus YER155C, strain BEM2, active compounds read low 1.01 | locus YER167W, strain BCK2, active compounds read low 1.01 | locus YFR010W, strain ubp6, active compounds read low 1.01 | locus YGL078C, strain dbp3, active compounds read low 1.02 | locus YGL086W, strain mad1, active compounds read low 1.01 | locus YGL167C, strain pmr1, active compounds read low 1 | locus YGL173C, strain kem1, active compounds read low 1 | locus YGL227W, strain vid30, active compounds read low 0.977 | locus YGL240W, strain doc1, active compounds read low 0.984 | locus YGL248W, strain PDE1, active compounds read low 1.01 | locus YGL253W, strain hxk2, active compounds read low 0.994 | locus YGR078C, strain PAC10, active compounds read low 1 | locus YGR135W, strain pre9, active compounds read low 1.02 | locus YGR252W, strain gcn5, active compounds read low 1.02 | locus YHR013C, strain ard1, active compounds read low 0.963 | locus YHR027C, strain rpn1, active compounds read low 0.986 | locus YHR030C, strain SLT2, active compounds read low 1.02 and 0.997 | locus YHR079C, strain IRE1 (second series), active compounds read low 1.02 | locus YHR079C, strain IRE1, active compounds read low 0.995 | locus YHR094C, strain hxt1, active compounds read low 1.01 | locus YHR129C, strain ARP1, active compounds read low 1.01 | locus YHR142W, strain chs7, active compounds read low 0.999 | locus YHR200W, strain rpn10, active compounds read low 1.03 | locus YIL066C, strain RNR3, active compounds read low 1.02 | locus YIL073C, strain SPO22, active compounds read low 1.15 | locus YIL125W, strain kgd1, active compounds read low 1.01 | locus YIR030C, strain dcg1, active compounds read low 1.02 | locus YJL092W, strain hpr5, active compounds read low 0.996 | locus YJL095W, strain BCK1 (second series), active compounds read low 0.983 | locus YJL095W, strain BCK1, active compounds read low 1 and 0.972 | locus YJL115W, strain asf1, active compounds read low 0.978 | locus YJL129C, strain trk1, active compounds read low 0.955 | locus YJL134W, strain LCB3, active compounds read low 1.01 | locus YJL154C, strain vps35, active compounds read low 0.98 | locus YJL164C, strain tpk1, active compounds read low 0.986 | locus YJL166W, strain qcr8, active compounds read low 0.992 | locus YJL168C, strain set2, active compounds read low 1.01 | locus YJL187C, strain SWE1 (second series), active compounds read low 1.01 | locus YJL187C, strain SWE1, active compounds read low 0.996 | locus YJR043C, strain POL32, active compounds read low 1.02 | locus YJR066W, strain TOR1, active compounds read low 0.967
